SENP8 block-1 – human SENP8 protease inhibitors, primary screen, biochemical, fluorescence, Nedd8 protein substrate, uHTS. inhibition, % at 20 µM. 0.64% of 360,000 active. Sentrin-specific protease 8 (Homo sapiens), Q96LD8. recombinant SENP8. AID 602440, 2012; in the data active means inhibition mostly above about 40%, no sharp cut-off; inactive means mostly below about 27%
SENP7 block – SENP7 protease inhibitors, primary screen, biochemical, luminescence, uHTS; recombinant SENP7, Z-RLRGG-aminoluciferin luminescence, 40 min; inhibition, % at 5 µM; 1.5% of 330,000 active; AID 434973, 2010;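 active means inhibition above about 50% at the single test dose, limit read from the data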
Target sequence (Q9BQF6 706-1050 limits assumed): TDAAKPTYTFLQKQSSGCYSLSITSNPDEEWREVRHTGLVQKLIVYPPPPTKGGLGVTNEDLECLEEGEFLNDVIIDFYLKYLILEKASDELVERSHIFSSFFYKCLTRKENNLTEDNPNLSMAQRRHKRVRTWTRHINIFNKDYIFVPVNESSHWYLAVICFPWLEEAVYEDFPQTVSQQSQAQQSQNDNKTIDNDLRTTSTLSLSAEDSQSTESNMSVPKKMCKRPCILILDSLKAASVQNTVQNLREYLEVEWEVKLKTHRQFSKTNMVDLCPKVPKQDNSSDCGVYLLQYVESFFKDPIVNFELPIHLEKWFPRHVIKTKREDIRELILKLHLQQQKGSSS
SENP8 block-2 – SENP8 protease inhibitors, primary screen, biochemical, luminescence | 1.2% of 330,000 active | inhibition, % at 10 µM | Sentrin-specific protease 8 (Homo sapiens), Q96LD8 | purified SENP8, Z-RLRGG-aminoluciferin cleavage; in the data active means inhibition above about 50%
SENP6 inh – SENP6 protease inhibitors, primary screen, biochemical, luminescence, uHTS | 1.8% of 330,000 active | Recombinant SENP6 catalytic domain, aminoluciferin luminescence | Sentrin-specific protease 6 (Homo sapiens), Q9GZR1 | inhibition, % at 10 µM;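 active means inhibition above about 50% at the single tested dose, limit read from the data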
HSP90 refold inh – HSP90 inhibitors, primary screen, cell lysate, luminescence. inhibition, % at 5.6 µM. 0.91% of 290,000 active. AID 1789, 2009. Rabbit reticulocyte lysate, luciferase refolding luminescence, 3 h;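 active means inhibition above the screen-wide mean plus 3 SD, computed separately per campaign, cut at about 16% in these data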;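 further: inhibitors lower the luminescence because luciferase stays unfolded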
A number is an active result; n = inactive; x = not tested or not shown. An excerpt weighted towards active compounds, which were near 2.7% of everything screened.

SMILES	SENP8 block-1	SENP7 block	SENP8 block-2	SENP6 inh	HSP90 refold inh
CCOC(=O)N1CCN(C(=O)C2COc3ccccc3O2)CC1 (stereo not drawn)	n	n	n	n	n
Cc1ccccc1NC(=O)c1sc(Cl)nc1C	n	n	n	n	n
COc1cccc2c1nc(C)c1cc(C)oc12	n	n	n	n	n
CC1(C)Nc2ccc(O)cc2-c2c1ssc2=S	67	n	n	n	n
COc1ccc(OCc2nc(N)nc(Nc3ccccc3OC)n2)cc1	n	n	n	n	n
COC1=CC(=O)c2c(ccc3ncnc(N)c23)C1=O	83.7	x	x	x	x
CCOc1ccccc1NC(=O)Nc1ccc(Cl)cc1	n	71.6	52.2	82.6	n
CCc1ccc(Nc2nnc(SCC(=O)Nc3sccc3C(N)=O)s2)cc1	n	n	n	n	n
O=C(COc1ccc(Cl)cc1Cl)NC(=S)Nc1ccccc1C(=O)O	x	n	59	64	n
Cc1nc2c(s1)sc1ccccc12	n	n	n	n	n
CCCc1cc(=O)[nH]c(SCC(=O)Nc2ccccc2C#N)n1	n	n	n	n	n
Cc1c(N(C(=O)CNC(=O)c2ccccc2)C2(C(=O)NC3CCCC3)CCCCC2)c(=O)n(-c2ccccc2)n1C	n	n	n	n	n
CCOc1ccc(S(=O)(=O)NCC(c2ccc3c(c2)OCO3)N2CCN(C)CC2)cc1 (stereo not drawn)	n	n	n	n	x
CN(C)CCn1ccc(O)c(Cc2ccc(Cl)cc2)c1=O	n	n	n	n	n
Cc1c(NC(=S)N/N=C/c2ccc([N+](=O)[O-])cc2O)c(=O)n(-c2ccccc2)n1C	40.1	n	n	n	n
Cc1cc(C)c(NS(=O)(=O)c2ccc3c(c2)n(C)c(=O)n3C)c(C)c1	n	n	n	n	n
COc1ccc(-c2noc(CCC(=O)N3CCN(c4ccccc4OC)CC3)n2)cc1	n	n	x	x	x
O=[N+]([O-])c1ccc(Cl)c(/C=N/n2c(-c3ccncc3)n[nH]c2=S)c1	n	n	n	n	n
Cc1cc(C)c2c(n1)SCC(=O)N2CC(=O)Nc1cccc(Cl)c1	n	n	n	n	31.3
CC(=NNc1ccc([N+](=O)[O-])cn1)c1ccc(N)cc1	58	x	x	x	x
NC(=O)c1ccsc1NC(=O)c1cc(=O)c2ccccc2o1	n	65	n	n	n
Cc1ccc(N=Cc2cccc(O)c2O)c(C)c1	110	n	n	n	n
CC(=O)c1ccc(NC(=O)COC(=O)c2ccccc2N=Nc2ccc(N(C)C)cc2)cc1	n	n	n	n	n
C#CCN1C(=O)S/C(=C/C=C/c2ccc(N(C)C)cc2)C1=O	n	x	x	x	21.0
CC(=O)Nc1ccc2nc(-c3ccccn3)[nH]c2c1	n	n	n	n	n
SMILES	SENP8 block-1	SENP7 block	SENP8 block-2	SENP6 inh	HSP90 refold inh
O=[N+]([O-])c1cc(Cl)cc(/C=N/Nc2nc3ccccc3s2)c1O	n	n	n	54	n
CCOc1cccc(CNc2ccc(O)cc2)c1OCc1ccccc1Cl	n	55.2	n	n	n
Cc1ccc(-c2cc(C(=O)N3CCOCC3)c3cc(C)ccc3n2)cc1	n	n	n	n	n
COc1ccc2nc(NC(=O)C3COc4ccccc4O3)sc2c1 (stereo not drawn)	n	n	n	n	n
CC(=O)NC(c1ccccc1)c1cc([N+](=O)[O-])c2cccnc2c1O (stereo not drawn)	52.5	n	n	n	n
COC(=O)CC1C(=O)NCCN1C(=O)Nc1ccccc1 (stereo not drawn)	n	n	n	n	n
Cc1ccc2nc(NC(=O)Cc3cccs3)sc2c1	n	54	n	63	n
O=C(COC(=O)c1ccccc1Br)NC1CCCC1	n	n	n	n	n
COc1ccc(CN=Cc2[nH]c3ccc(Br)c(Cl)c3c2O)cc1	49	n	n	n	n
NS(=O)(=O)c1ccc(N/N=C/c2ccc(O)cc2O)c([N+](=O)[O-])c1	53.7	n	n	n	n
CCC(N=c1cc(-c2ccc(OC)cc2)oc2ccc(C)cc12)C(=O)O (stereo not drawn)	n	n	n	52	n
Cc1nn2cc(-c3cccc(Cl)c3)cnc2c1Cl	n	70.8	n	n	n
O=C(C1=C[C@H](C2CC2)C[C@H](OCCCCO)O1)N1CCN(Cc2ccc3c(c2)OCO3)CC1	n	n	n	n	16.8
CCc1ccc(Nc2nnc(SCC(=O)NCCN3C(=O)CSC3=O)s2)cc1	n	n	n	52	n
O=C(CNC(=O)N1CC(=O)Nc2ccccc21)NCc1ccc(Cl)cc1	n	n	n	n	n
